Screening results from PubChem.
The list is not random: actives were taken first. Their share in the collection is about 1.5%.
MEX-5 binding: C. elegans MEX-5 TCR-2 RNA binding activity; Q9XUB2; MEX-5/FITC-TCR2 RNA binding, fluorescence polarization; hits give low values; activity score (negative = inhibition of binding), % at 10 µM; 300,000 tested, 0.38% active; AID 1832;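 active = inhibition past about -25% in most replicates, and total fluorescence under double the plate's negative control median, limit read from the data; inconclusive = replicates evenly split on the limit, or fluorescence at least double controls; inactive = too little inhibition in most replicates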
Target sequence (Q9XUB2 whole entry, looked up): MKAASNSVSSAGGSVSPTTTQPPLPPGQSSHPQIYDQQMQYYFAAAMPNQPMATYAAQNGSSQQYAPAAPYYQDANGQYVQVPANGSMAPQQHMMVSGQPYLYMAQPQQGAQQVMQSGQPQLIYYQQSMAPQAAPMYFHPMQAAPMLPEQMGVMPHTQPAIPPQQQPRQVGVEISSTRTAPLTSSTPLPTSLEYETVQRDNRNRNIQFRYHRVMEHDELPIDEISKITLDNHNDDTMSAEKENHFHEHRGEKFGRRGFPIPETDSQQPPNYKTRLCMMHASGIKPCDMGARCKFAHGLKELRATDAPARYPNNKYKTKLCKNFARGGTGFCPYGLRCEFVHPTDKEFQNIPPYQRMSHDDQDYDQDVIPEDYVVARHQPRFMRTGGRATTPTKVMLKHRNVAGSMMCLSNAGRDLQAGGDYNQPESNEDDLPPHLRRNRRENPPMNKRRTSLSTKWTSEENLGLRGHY
E coli Lon inh: E. coli protease La inhibition. P0A9M0. purified E. coli Lon protease, fluorescence polarization. 360,000 tested, 0.42% active. inhibition, % at 7.94 µM; in the data active = inhibition above about 13%, passing the limit was not always enough
EBV gp42 inh: blocks Epstein-Barr virus glycoprotein 42 binding | 220,000 tested, 0.42% active | inhibition, % (tested at 21.74 µM) | Q1HVG2 | Fluorescence polarization binding assay, mP read-out; in the data active = inhibition above about 50%
BCLXL inh: blocks human Bcl-xL binding to Bim BH3 peptide. Q07817. GST-Bcl-xL / FITC-Bim BH3 peptide fluorescence polarization. inhibition, % at 10.9 µM. 320,000 tested, 0.7% active. AID 2129;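 active = inhibition above the mean of all tested compounds plus 3 SD, cutoff set per campaign, cut at about 30% in these data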;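 also: inhibitors lower millipolarization by displacing the labeled peptide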
GLD-1 RNA inh: GLD-1-TGE RNA interaction inhibition (C. elegans); purified GLD-1 + fluorescein TGE RNA, fluorescence polarization; inhibition, % at 5.96 µM; 320,000 tested, 0.44% active;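 active = percent inhibition above a per-plate cutoff, the plate mean of test compounds plus 3 SD, cut at about 30% in these data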
MCL1-BIM inh: MCL1-BIM-BH3 interaction inhibition (human); Q07820; GST-MCL1 / FITC-Bim-BH3 fluorescence polarization; inhibition, % at 10.9 µM; 320,000 tested, 0.68% active; AID 2057;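 active = inhibition above the mean inhibition of all tested compounds plus 3 SD, set per campaign, cut at about 40% in these data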;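 also: higher means more loss of mP so more displacement of Bim peptide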
E coli Lon conf: confirmation of E. coli Lon protease inhibitors | shares compounds with E coli Lon inh | purified E. coli Lon, fluorescence polarization | inhibition, % at 7.94 µM | 1,400 tested, 31% active | AID 602230; in the data active = inhibition above about 16%
Of the large screens only hits and unclear results are named; the others gave an inactive call (follow-up assays come after a bar, where shown).

COC(=O)C1=C(c2ccc(OC(F)(F)F)cc2)C[C@@H]2CC[C@H]1N2C(=O)NC(C)C	none (no result: MEX-5 binding, EBV gp42 inh)
O=c1[nH]c(=O)n(CCC2=CCCCC2)c(O)c1C=NCCCn1ccnc1	none
COc1ccc2[nH]c(C)c(CCNCc3cccnc3)c2c1	E coli Lon inh 68.6, BCLXL inh 42.5, MCL1-BIM inh 41.4 (no result: MEX-5 binding, EBV gp42 inh) | E coli Lon conf 32.9
O=c1[nH]c(=O)n(Cc2ccco2)c(O)c1C=NCc1ccc2c(c1)OCO2	E coli Lon inh 19.7 | E coli Lon conf inactive
O=c1[nH]c2ccccc2n1C1CCN(C(CCc2ccccc2)c2nnnn2C2CCCCC2)CC1 (stereo unspecified)	none (no result: MEX-5 binding, EBV gp42 inh, BCLXL inh, GLD-1 RNA inh, MCL1-BIM inh)
Cc1nc2cc([N+](=O)[O-])ccc2c(=O)n1-c1ccccc1[N+](=O)[O-]	E coli Lon inh 15.0 | E coli Lon conf inactive
O=S(=O)(c1ccccc1)N1CC1c1ccccc1 (stereo unspecified)	none
COC1C(C)OC(OC2CC(C)(O)Cc3cc4c(c(O)c32)C(=O)c2c(O)cc3c(c2C4=O)OC2OC3(C)C(O)C(N(C)C)C2O)C(OC)C1(C)OC (stereo unspecified)	E coli Lon inh active (no result: MEX-5 binding, EBV gp42 inh, BCLXL inh, GLD-1 RNA inh, MCL1-BIM inh) | E coli Lon conf 104.3
CCn1c(O)c(C(c2ccccn2)c2c(O)n(CC)c(=S)[nH]c2=O)c(=O)[nH]c1=S	none
COc1cc(C(O)CNC(C)C)cc(F)c1OC (stereo unspecified)	E coli Lon inh 23.3 (no result: EBV gp42 inh) | E coli Lon conf inactive
Cc1ccc(N=Cc2c(O)n(C)c(=O)n(C)c2=O)cc1	E coli Lon inh 46.0 (no result: EBV gp42 inh) | E coli Lon conf inactive
Cc1ccc(OCCn2cccc2/C=C2/C(=O)NC(=O)N(Cc3ccco3)C2=O)cc1	none
CCOC(=O)c1ccc(N=Cc2c(O)n(-c3ccc(OC)cc3)c(=S)[nH]c2=O)cc1	none
CCCCn1c(=O)c(C(=O)NCc2ccccc2OC)c(O)c2ccccc21	E coli Lon inh 66.3 (no result: EBV gp42 inh) | E coli Lon conf inactive
C[C@@H]1CN([C@@H](C)CO)C(=O)CCCn2nncc2CO[C@H]1CN(C)C(=O)Oc1ccccc1	none (no result: MEX-5 binding, EBV gp42 inh, BCLXL inh, GLD-1 RNA inh, MCL1-BIM inh)
Cn1cccc1/C=C1\C(=O)NC(=O)N(Cc2ccco2)C1=O	none (no result: BCLXL inh, GLD-1 RNA inh, MCL1-BIM inh)
CCOC(=O)C1CCCN(c2ccc([N+](=O)[O-])c3nonc23)C1 (stereo unspecified)	MEX-5 binding inconclusive, E coli Lon inh 192.8, EBV gp42 inh 127.1 (no result: BCLXL inh, GLD-1 RNA inh, MCL1-BIM inh) | E coli Lon conf 186.4
Cc1nn(Cc2ccccc2Cl)c(Cl)c1C(=O)O	E coli Lon inh 15.3 | E coli Lon conf inactive
N#CC1=C(N)Oc2cc(O)ccc2C1c1ccc2c(c1)OCO2 (stereo unspecified)	none
